The structures appear in SMILES notation.

This assay relates to wheat germ agglutinin (Triticum aestivum), Alexa647-labelled. The experiment in a line: Alexa647-WGA lectin binding to printed small molecules – biochemical, small-molecule microarray, 635/667 nm fluorescence, artefact control for SMM control-protein annotation, profiling panel (AID 1140).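 Also: score merges 667 nm feature emission with signal to noise over triplicate slides.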 As to conditions: WGA-A647 binding, 635 nm fluorescence, higher = more signal.
As for `C=CCC(OC(C)=O)[C@@H]1[C@@H](N(Cc2cccc3ccccc23)C(=O)c2cccc3ccccc23)c2cc(OCCCO)ccc2N1C(=O)c1ccc2ccccc2n1` (stereo not given in full), the composite z-score was -0.243.

With `COc1ccc(C(O)C2C=CC3C(=O)NC(=O)C3N2Nc2ccccn2)cc1OCc1ccccc1` (stereo not given), the composite z-score amounted to 0.532.

Take `CCCN1C(=O)[C@@]2(CCC(=O)OC(C)(C)C)N=C(c3ccc(OCCCO)cc3)O[C@H]2c2ccccc21`: the composite z-score is 0.133.

Compound `COc1cccc(C(=O)O[C@H]2CC[C@]3(C)C4=C(CCC3C2(C)C)[C@]2(C)CC[C@H]([C@H](C)CCCC(C)C)[C@@]2(C)CC4)c1` (stereo not given in full) came in with a composite z-score of 0.258.

`COc1cc2c(cc1OC)CN(C(=O)[C@@H]1[C@H]3C(=O)O[C@H](c4ccccc4)[C@H](c4ccccc4)N3[C@H](c3ccccc3OCCO)[C@@]13C(=O)Nc1ccc(C#CCNC(N)=O)cc13)CC2` had a composite z-score of 0.856.

`CN(C)CCCCNC(=O)[C@H]1C[C@H]2C(=O)N[C@@H](Cc3ccccc3)C(=O)N2[C@H]1c1ccc(O)cc1` came in with a composite z-score of 1.2.

In turn, `COc1ccc(CCN2C(=O)[C@@]3(Cc4ccccc42)c2ccccc2C(=O)N(Cc2ccccc2Cl)[C@H]3c2ccc(CO)cc2)cc1` came in with a composite z-score of -0.0043.

Compound `CCCCCCCCCCC(O)C1C=CC2C(=O)N(Cc3ccccc3)C(=O)C2N1n1cnnc1` (stereo not given) had a composite z-score of 0.493.

With `COCCOC(=O)N1C(=O)[C@@]2(c3cc(C#CCC(C(=O)OC)C(=O)OC)ccc31)[C@H](C(=O)N1CCN(c3ncccn3)CC1)[C@H]1C(=O)O[C@H](c3ccccc3)[C@H](c3ccccc3)N1[C@@H]2c1ccc(OCCO)cc1`, the composite z-score amounted to 0.945.

Consider `C=C(COC)C(=O)CC[C@@H](OC(=O)c1cccnc1)c1ccc(CO)o1`, for which the composite z-score is -0.0265.

These data come from PubChem BioAssay.
